Calls of active or inactive are those of the source.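 Rule for the calls: active = cell killing, with a fitted half-maximal concentration at or below twice the top valid dose tested; inconclusive = flat curve with moderate signal loss, or a poor fit; inactive = effect in the rising direction, plus the rest.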

The nature of the assay: cell viability loss in HEK293T cells – ATP luminescence, dry powder, set 11, cytotoxicity control, dose response (AID 743335). The following applies: ATP luminescence (CellTiter-Glo), 72 h; series mostly up to 15 µM.
As to `CN(C)CCCN(Cc1cc2ccccc2[nH]c1=O)C(=O)NCc1ccccc1`, the call was inactive.

As to `COc1ccc2nc(NC(=O)c3cc(S(=O)(=O)N(C)C)ccc3N3CCCC3)sc2c1`, the call was inactive.

Take `Cc1cnc(NC(=O)c2cc(S(=O)(=O)N(C)C)ccc2N2CCC2)s1`: the compound was called inactive.

Consider `Cc1cnc(NC(=O)c2cc(S(=O)(=O)N3CCCC3)ccc2N2CCCC2)s1`, for which the result was inactive.

On to `COc1cccc2sc(NC(=O)c3cc(S(=O)(=O)N(C)C)ccc3N3CCCC3)nc12`, for which the compound was classed as inactive.

Consider `Cc1csc(NC(=O)c2cc(S(=O)(=O)N(C)C)ccc2N2CCCC2)n1`, for which the result was inactive.

For `Cc1cnc(NC(=O)c2cc(S(=O)(=O)N(C)C)ccc2C2CCCC2)s1`, the compound was classed as inactive.

`CN(C)CCCN(Cc1cc2ccccc2[nH]c1=O)C(=O)Nc1ccccc1`: the compound was called inactive.

On to `Cc1cnc(NC(=O)c2cc(S(=O)(=O)N3CCOCC3)ccc2N2CCCC2)s1`, for which the result was inactive.

For the compound `Cc1ccc(NC(=O)c2cc(S(=O)(=O)N(C)C)ccc2N2CCCC2)cc1`, the result was inactive.

For `CN(C)S(=O)(=O)c1ccc(N2CCCC2)c(C(=O)Nc2cccc(F)c2)c1`, the compound was classed as inactive.

With `CN(C)S(=O)(=O)c1ccc(N2CCCC2)c(C(=O)Nc2nc3ccccc3s2)c1`, the compound was classed as inactive.

As for `CN(C)S(=O)(=O)c1ccc(N2CCCC2)c(C(=O)Nc2nccs2)c1`, the compound was classed as inactive.

With `CN(C)S(=O)(=O)c1ccc(N2CCCC2)c(C(=O)Nc2ccccc2)c1`, the call was inactive.

As for `COc1ccc2sc(NC(=O)c3cc(S(=O)(=O)N(C)C)ccc3N3CCCC3)nc2c1`, the compound was classed as inactive.

`Cc1cnc(NC(=O)c2cc(S(=O)(=O)N(C)C)ccc2N2CCCC2)s1`: the compound was called inactive.

The values above are taken from PubChem BioAssay AID743335 (Broad Institute, 2014).
